The whole screen tested about 5,500 compounds, of which about 2,000 (36%) were called active. Not shown: some 18% with an inconclusive outcome. No stated cut-off is given here; in the data, active means normalized growth mostly below about 0.91 (no sharp cut-off); inconclusive means no clear call, values can overlap the other calls; inactive means mostly above about 0.92. Some of the results follow.
Assay: chemical genetic growth profiling, strain panel (AID 1159580);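 further: tested at 20 µM; growth read once vehicle control cultures reached saturation at 30 °C; 1 = growth at the plate median or of vehicle wells; lower values mean less growth of the strain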
Settings: S. cerevisiae deletion strains, growth OD
[1] = locus YAR019C, strain CDC15, hits give low values
[2] = locus YBL105C, strain PKC1, hits give low values
[3] = locus YBR135W, strain CKS1, hits give low values
[4] = locus YBR136W, strain MEC1, hits give low values
[5] = locus YBR160W, strain CDC28, hits give low values
[6] = locus YDL017W, strain CDC7, hits give low values
[7] = locus YDL028C, strain MPS1, hits give low values
[8] = locus YDL101C, strain DUN1, hits give low values
[9] = locus YDL108W, strain KIN28, hits give low values
[10] = locus YDL132W, strain cdc53, hits give low values
[11] = locus YDL214C, strain PRR2, hits give low values
[12] = locus YDR052C, strain DBF4, hits give low values
[13] = locus YDR054C, strain cdc34, hits give low values
[14] = locus YDR226W, strain ADK1, hits give low values
[15] = locus YDR477W, strain SNF1, hits give low values
[16] = locus YER123W, strain YCK3, hits give low values
[17] = locus YER133W, strain GLC7, hits give low values
[18] = locus YFL009W, strain cdc4, hits give low values
[19] = locus YFL029C, strain CAK1, hits give low values
[20] = locus YFR003C, strain YPI1, hits give low values
[21] = locus YFR019W, strain FAB1, hits give low values
[22] = locus YFR028C, strain CDC14, hits give low values
[23] = locus YGR040W, strain KSS1, hits give low values
[24] = locus YGR052W, strain FMP48, hits give low values
[25] = locus YGR092W, strain DBF2, hits give low values
[26] = locus YHR030C, strain SLT2, hits give low values
[27] = locus YHR079C, strain IRE1, hits give low values
[28] = locus YHR082C, strain KSP1, hits give low values
[29] = locus YHR205W, strain SCH9, hits give low values
[30] = locus YIL147C, strain SLN1, hits give low values
[31] = locus YJL095W, strain BCK1, hits give low values
[32] = locus YJL128C, strain PBS2, hits give low values
[33] = locus YJL157C, strain FAR1, hits give low values
[34] = locus YJR016C, strain ILV3, hits give low values
[35] = locus YJR066W, strain TOR1 (second series), hits give low values
[36] = locus YJR066W, strain TOR1, hits give low values
[37] = locus YKL048C, strain ELM1, hits give low values
[38] = locus YKL067W, strain YNK1, hits give low values
[39] = locus YKL101W, strain HSL1, hits give low values
[40] = locus YKL193C, strain SDS22, hits give low values
[41] = locus YKL203C, strain TOR2, hits give low values
[42] = locus YLR113W, strain HOG1, hits give low values
[43] = locus YLR133W, strain CKI1, hits give low values
[44] = locus YLR403W, strain SFP1, hits give low values
[45] = locus YML070W, strain DAK1, hits give low values
[46] = locus YMR001C, strain CDC5, hits give low values
[47] = locus YMR205C, strain PFK2 (second series), hits give low values
[48] = locus YMR277W, strain FCP1, hits give low values
[49] = locus YNL006W, strain LST8, hits give low values
[50] = locus YNL020C, strain ARK1, hits give low values
[51] = locus YNL161W, strain CBK1, hits give low values
[52] = locus YNL183C, strain NPR1, hits give low values
[53] = locus YNL207W, strain RIO2, hits give low values
[54] = locus YNL222W, strain SSU72, hits give low values
[55] = locus YNL307C, strain MCK1 (second series), hits give low values
[56] = locus YOL078W, strain AVO1, hits give low values
[57] = locus YOL136C, strain PFK27, hits give low values
[58] = locus YOR061W, strain CKA2, hits give low values
[59] = locus YOR119C, strain RIO1, hits give low values
[60] = locus YOR231W, strain MKK1, hits give low values
[61] = locus YOR329C, strain SCD5, hits give low values
[62] = locus YPL031C, strain PHO85, hits give low values
[63] = locus YPL153C, strain RAD53, hits give low values
[64] = locus YPL204W, strain HRR25, hits give low values
[65] = locus YPL209C, strain IPL1, hits give low values
[66] = locus YPL256C, strain CLN2, hits give low values
[67] = locus YPR025C, strain CCL1, hits give low values
[68] = locus YPR106W, strain ISR1, hits give low values
[69] = locus YPR111W, strain DBF20, hits give low values
[70] = strain NNK1, hits give low values
[71] = strain TSCII, hits give low values

Measured: normalized growth

COC(=O)C1=C(C)NC(C)=C(C(=O)OC)C1c1ccc(Cl)cc1Cl
inactive: [1] 0.973 | [2] 0.976 | [3] 0.971 | [4] 0.976 | [5] 0.981 | [6] 0.979 | [7] 0.977 | [8] 0.973 | [9] 0.967 | [10] 0.967 | [11] 0.917 | [12] 0.986 | [13] 0.967 | [14] 0.972 | [15] 0.909 | [16] 0.887 | [17] 0.889 | [18] 0.968 | [19] 0.969 | [20] 0.98 | [21] 0.949 | [22] 0.974 | [23] 0.914 | [24] 0.989 | [25] 0.88 | [26] 0.99 | [27] 0.963 | [28] 0.97 | [29] 0.943 | [30] 0.961 | [31] 0.961 | [32] 0.98 | [33] 0.928 | [34] 0.972 | [35] 0.908 | [36] 0.999 | [37] 0.949 | [38] 0.947 | [39] 0.936 | [40] 0.978 | [41] 0.975 | [42] 0.912 | [43] 0.956 | [44] 0.88 | [45] 0.911 | [46] 0.972 | [47] 0.956 | [48] 0.978 | [49] 0.973 | [50] 0.94 | [51] 0.987 | [52] 0.985 | [53] 0.973 | [54] 0.973 | [55] 0.947 | [56] 0.991 | [57] 0.918 | [58] 0.93 | [59] 0.945 | [60] 0.933 | [61] 0.984 | [62] 0.884 | [63] 0.866 | [64] 0.898 | [65] 0.985 | [66] 0.971 | [67] 0.979 | [68] 0.975 | [69] 0.975 | [70] 0.977 | [71] 0.968

CCOC(=O)C1=C(N)OC2=C(C(=O)CC(C)(C)C2)C1c1ccc(Cl)cc1Cl (configuration not stated)
inactive: [1] 0.984 | [2] 0.982 | [3] 0.978 | [4] 0.981 | [5] 0.964 | [6] 0.978 | [7] 0.98 | [8] 0.966 | [9] 0.978 | [10] 0.975 | [11] 0.968 | [12] 0.979 | [13] 0.965 | [14] 0.978 | [15] 0.95 | [16] 0.927 | [17] 0.959 | [18] 0.974 | [19] 0.981 | [20] 0.982 | [21] 0.956 | [22] 0.976 | [23] 0.954 | [24] 1.08 | [25] 0.973 | [27] 0.943 | [28] 1.01 | [29] 0.953 | [30] 0.984 | [31] 0.904 | [32] 0.975 | [33] 0.976 | [34] 0.99 | [35] 0.95 | [36] 0.947 | [37] 0.948 | [38] 0.959 | [39] 0.963 | [40] 0.973 | [41] 1 | [42] 0.934 | [43] 0.961 | [44] 0.964 | [45] 0.944 | [46] 0.984 | [47] 0.976 | [48] 0.98 | [49] 0.987 | [50] 0.95 | [51] 0.983 | [52] 0.934 | [53] 0.989 | [54] 0.977 | [55] 0.947 | [56] 0.979 | [57] 0.952 | [58] 0.958 | [59] 1.06 | [60] 0.953 | [61] 0.976 | [62] 0.948 | [63] 0.952 | [64] 0.933 | [65] 0.966 | [66] 0.876 | [67] 0.979 | [68] 0.979 | [69] 0.964 | [70] 0.973 | [71] 0.982
active: [26] 0.804
